Source: PubChem (National Center for Advancing Translational Sciences (NCATS))
The list is not random: actives were taken first. Their share in the collection is about 0.69%.
Vif-A3G inh: qHTS for Inhibitors of Vif-A3G Interactions: qHTS. Potency, µM (top dose mostly 46.1 µM), for inactives: at the highest dose activity, negative = active, hits mostly inhibitors. 410,000 tested, 0.076% active. HeLa A3G-eYFP + Vif (tagged APOBEC3G with the HIV-1 protein that degrades it), YFP fluorescence, overnight. DNA dC->dU-editing enzyme APOBEC-3G (Homo sapiens), Q9HC16. AID 602310, 2012; also: % is scaled to controls: 0 for no effect and ±100 for the full control effect; nearly all actives have a fitted effect of over 60% in size
Target sequence (Q9HC16 whole entry, looked up): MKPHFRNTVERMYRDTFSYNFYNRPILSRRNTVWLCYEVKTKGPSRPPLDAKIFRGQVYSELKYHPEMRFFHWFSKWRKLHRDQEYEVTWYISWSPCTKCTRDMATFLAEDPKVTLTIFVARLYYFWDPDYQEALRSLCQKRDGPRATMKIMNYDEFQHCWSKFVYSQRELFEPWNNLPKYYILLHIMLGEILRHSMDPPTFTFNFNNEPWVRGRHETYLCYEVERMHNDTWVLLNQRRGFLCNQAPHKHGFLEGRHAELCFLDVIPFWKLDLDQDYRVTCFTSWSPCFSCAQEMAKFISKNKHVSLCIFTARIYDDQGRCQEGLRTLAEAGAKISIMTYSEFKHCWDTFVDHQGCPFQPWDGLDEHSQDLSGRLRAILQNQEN
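Read-out is eYFP fluorescence (Ex 488/Em 500-530) from Vif-expressing HeLa A3G-eYFP cells; more signal means A3G escaped Vif-mediated degradation. Cells plated overnight, compound pinned in, incubated overnight at 37 deg C.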
FUS suppressor: qHTS for Suppressors of FUS Proteinopathy: Primary screen using FUS-linked yeast assay; S. cerevisiae FUS-expressing, growth rescue, OD600, 24 h; Potency, µM (doses to about 76.6 µM), most hits filed as activators; 390,000 tested, 0.24% active;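 also: plate controls were DMSO vehicle for no effect and reference control for full effect; nearly all actives have a fitted effect of over 55% in size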
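Yeast expressing FUS under galactose induction, OD 0.005 in 2% galactose medium; compounds in a dilution series, 24 h at 30C. Growth rescue by absorbance at 600 nm; CP55940 positive control, DMSO negative.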
PINK1 expr mod: A Quantitative High throughput Screen to Identify Chemical Modulators of PINK1 Expression | PINK1 immunofluorescence, high-content cytometry, 24 h | Potency, µM (doses to about 76.6 µM), for inactives: at the highest dose activation (PINK1 increase), most hits filed as activators | 410,000 tested, 0.2% active | AID 624263, 2012; active = well fitted activation curve with a large enough effect; inconclusive = small, poorly fitted or top-dose-only effect; cell line not stated here; also: % of control where 0% means no effect; nearly all actives have a fitted effect of over 65% in size
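Measures PINK1 amount and localization on or inside mitochondria by immunofluorescence. Stable cells get compounds at 5 concentrations for 24 hours before fixation and staining; CCCP controls included.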
Abeta yeast res: qHTS for compounds that reverse cellular toxicity of Amyloid beta (A-beta) peptide in yeast: Primary Screen; yeast expressing A-beta42, growth rescue, OD600, 48 h; response scale: 0% DMSO, 100% iron-clioquinol control; Potency, µM (titrated, usually from 46.1 µM), hits mostly activators; 410,000 tested, 0.063% active; also: nearly all actives have a fitted effect of over 55% in size
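Yeast growth medium received pinned compounds, then yeast cells expressing toxic A-beta were added; plates incubated at 30 C for 48 hr. Growth read as absorbance at 600 nm, normalized to DMSO and equimolar FeCl3 plus clioquinol controls.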
Vif-APOBEC3F blk: qHTS for Inhibitors of Vif-A3F Interactions: qHTS; Potency, µM (highest dose often 46.1 µM), for inactives: at the top dose activity, negative = active; 390,000 tested, 0.2% active; HeLa A3F-eYFP + Vif (tagged APOBEC3F with the HIV-1 protein that degrades it), YFP fluorescence increase; also: % of control where 0% means no effect; nearly all actives have a fitted effect of over 65% in size
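HeLa cells stably expressing Vif plus C-terminally eYFP-tagged A3F were seeded, incubated overnight at 37 deg C, dosed with compound, incubated overnight again at 37 deg C. Yellow fluorescence (Ex 488/Em 500-530) reported blocked Vif-mediated A3F-eYFP degradation.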
Glioma ERSR ind: qHTS for Inducers of the Endoplasmic Reticulum Stress Response (ERSR) in Human Glioma: qHTS | U87-MG GRP78 promoter luciferase reporter, 16 h | Potency, µM, for inactives: at the highest dose activation, most hits filed as activators | 420,000 tested, 0.02% active | AID 602332, 2012; also: series mostly up to about 76 µM; % of control where 0% means no effect; nearly all actives have a fitted effect of over 35% in size
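Stably transfected U87-MG glioma cells carrying a GRP78-based luciferase sensor; 16 h compound incubation. Luminescence end-point read 10 min after Bright-Glo addition at room temperature.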
The depositor's hits bear a star; i = inactive; ? = inconclusive; / = no result given; ! = repeats disagree. Unless noted, calls follow the shape of the dose curve; as a rule, active = well fitted curve in the direction sought with a large enough effect; inconclusive = small, poorly fitted or top-dose-only effect, or another doubt; inactive = no such curve, though single readings can be large; an effect the other way counts as inactive or inconclusive. Potency is read from the fitted curve at half-maximal effect.

SMILES | Vif-A3G inh | FUS suppressor | PINK1 expr mod | Abeta yeast res | Vif-APOBEC3F blk | Glioma ERSR ind
N#C/C(=C/c1ccc(O)c(O)c1)C(N)=S | / | / | / | / | / | -3%
CN(C)c1ccc(/C=C2\C(=O)NC(=O)N(Cc3ccc(F)cc3)C2=O)cc1 | 0% | i | 5% | i | -24% | -2%
O=C1NC(=O)C2(Cc3ccccc3N3CCCC32)C(=O)N1c1ccccc1 (configuration not stated) | 1% | ? | 1% | i | -2% | -2%
Cc1ccccc1-n1c(/C=C/c2ccc(N(C)C)cc2)nc2ccccc2c1=O | 3.2µM* | i | 3% | i | ? | -2%
C=C(CC1CC(O)[C@]2(C)OC3CC4OC5C[C@]6(C)O[C@]7(C)CCC8OC9C[C@]%10(C)OC%11C(C)=CC(=O)OC%11CC%10OC9C[C@@H](C)C8OC7CC6O[C@]5(C)C/C=C\C4OC3CC2O1)C(=O)O (some centres not stated) | 0% | ? | -1% | i | 11% | -4%
COC(=O)C1=C(c2ccc(Cl)c(C(F)(F)F)c2)C[C@@H]2CC[C@H]1N2C(=O)NCCOc1ccccc1 | -6% | 22µM* | ? | i | -2% | 2%
CC(=O)OC1CC(OC2C(O)CC(OC3C(O)CC(O[C@H]4CC[C@]5(C)C6CC[C@]7(C)[C@@H](C8=CC(=O)OC8)[C@@H](O)C[C@]7(O)[C@@H]6CC[C@@H]5C4)OC3C)OC2C)OC(C)C1OC1OC(CO)C(O)C(O)C1O (some centres not stated) | / | / | / | / | / | -7%
CC(=O)c1ccc2c(c1)C1C(Cl)C(Sc3ccccc3[N+](=O)[O-])CC1C(c1ccccc1)N2 (configuration not stated) | 2% | 40µM* | -2% | i | 3% | -10%
CN1CC=C2C(C#N)=C(N)C(C#N)(C#N)C(c3ccncc3)C2C1 (configuration not stated) | 1% | i | 25µM* | i | 0% | -5%
COc1ccc(CCn2c(O)c(C=NCc3cccnc3)c(=O)[nH]c2=O)cc1OC | -16% | i | 2% | ? | -10% | -3%
COCCCn1c(=O)/c(=C\c2ccccc2OC(F)F)s/c1=C(/C#N)C(=O)NCCOC | -8% | i | ? | i | 25µM* | -7%
CCc1ccc(CN2CCN(Cc3cc(Br)ccc3O)CC2)cc1 | 1% | i | 40µM* | i | -1% | -4%
Oc1ccc2c3c1O[C@H]1[C@@H](O)C=CC4[C@@H](C2)NCC[C@@]341 (some centres not stated) | / | / | / | / | / | -2%
CCCCCn1c(NC(=O)c2ccco2)c(C(=O)OCC)c2nc3ccccc3nc21 | 11µM* | i | 6% | i | ? | -13%
O=c1[nH]c(=S)n(CCC2=CCCCC2)c(O)c1C=NCCCn1ccnc1 | -3% | i | 2% | i | 0% | -4%
[O-]c1ccccc1-[n+]1c(-c2ccccc2)cc(-c2ccccc2)cc1-c1ccccc1 | 4% | i | 16µM* | i | -2% | -2%
ClCCN(CCCl)c1ccc(C=Nc2ccc(/C=C/c3ccncc3)cc2)cc1 | -7% | / | / | / | / | 0%
N#C/C(=C\c1ccc(O)c(O)c1)C(=O)NCCCNC(=O)/C(C#N)=C/c1ccc(O)c(O)c1 | / | / | / | / | / | 37µM*
CN(C)c1ccc(/C=C/C=C2/C(=O)NC(=O)N(c3ccccc3)C2=O)cc1 | ? | 5.6µM* | 19% | i | 7.9µM* | ?
CCNC(C)Cc1ccc2c(c1)OCO2 (configuration not stated) | / | / | / | / | / | -6%
O=c1[nH]c(=O)n(CCC2=CCCCC2)c(O)c1C=NCCCn1ccnc1 | -1% | 13µM* | 0% | i | / | -1%
Oc1ccc2c3c1OC1C(O)C=CC4[C@@H](C2)NCC[C@]314 (some centres not stated) | / | / | / | / | / | -1%
Cc1ccc(/C=C2/C(=O)NC(=O)N(CCc3ccc(F)cc3)C2=O)s1 | 2% | i | 10% | i | 8.9µM* | 0%
Nc1ccc2c3c(cccc13)-c1ccccc1-2 | ? | i | 11µM* | i | ? | 4%
O=C1NC(=O)N(Cc2ccc(F)cc2)C(=O)/C1=C\c1ccoc1 | 2% | i | 16% | i | 25µM* | -6%
SMILES | Vif-A3G inh | FUS suppressor | PINK1 expr mod | Abeta yeast res | Vif-APOBEC3F blk | Glioma ERSR ind
ClC1=C(Cl)[C@]2(Cl)[C@@H]3[C@@H]4C[C@@H]([C@H]5O[C@@H]45)[C@@H]3[C@@]1(Cl)C2(Cl)Cl | / | / | / | / | / | -4%
COCCCNC(=O)c1c(NC(=O)c2ccco2)n(Cc2ccccc2)c2nc3ccccc3nc12 | ? | i | 4% | i | / | -1%
CC(=O)c1ccc2c(c1)C1C(Cl)C(Sc3ccccc3[N+](=O)[O-])CC1C(c1ccccc1[N+](=O)[O-])N2 (configuration not stated) | 2% | i | -1% | i | -8% | -4%
CCCCNC(=O)/C(C#N)=c1\s/c(=C\c2ccccc2OC(F)F)c(=O)n1CCCOC | ? | i | ? | i | 8.9µM* | -3%
Cc1nn(-c2ccccc2)c(Cl)c1C1C(C#N)=C(N)Oc2c1c(=O)oc1ccccc21 (configuration not stated) | -13% | ? | 1% | i | -10% | ?
COc1ccc(C2CC(c3c(O)n(CCc4ccccc4)c(=O)[nH]c3=O)=NN2)cc1OC (configuration not stated) | 1% | 22µM* | -3% | i | -1% | -4%
CN1CCN(c2ccc(/C=C3\C(=O)NC(=S)N(c4cccc(Br)c4)C3=O)o2)CC1 | 22µM* | ? | 6% | i | 25µM* | -3%
Oc1ccccc1-[n+]1c(-c2ccccc2)cc(-c2ccccc2)cc1-c1ccccc1 | -2% | i | / | i | 0% | -1%
ClCCN(CCCl)/C(=C\c1ccccc1)c1ccnc2ccccc12 | -4% | / | / | / | / | 2%
